This is a sample that favours compounds with a hit; in the whole collection about 3% have one here.
ABHD5-PLIN5 inh: inhibitors of human ABHD5-perilipin-5 interaction; Split G. princeps luciferase complementation, luminescence, 4 h; inhibition, % at 4 µM; 360,000 tested, 0.78% active; AID 602281;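 active means inhibition above the mean inhibition across every tested compound plus 3 SD, cut at about 22% in these data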;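 further: 0% = DMSO only wells and the 100% control is not disclosed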
Target sequence (Q00G26 whole entry, looked up): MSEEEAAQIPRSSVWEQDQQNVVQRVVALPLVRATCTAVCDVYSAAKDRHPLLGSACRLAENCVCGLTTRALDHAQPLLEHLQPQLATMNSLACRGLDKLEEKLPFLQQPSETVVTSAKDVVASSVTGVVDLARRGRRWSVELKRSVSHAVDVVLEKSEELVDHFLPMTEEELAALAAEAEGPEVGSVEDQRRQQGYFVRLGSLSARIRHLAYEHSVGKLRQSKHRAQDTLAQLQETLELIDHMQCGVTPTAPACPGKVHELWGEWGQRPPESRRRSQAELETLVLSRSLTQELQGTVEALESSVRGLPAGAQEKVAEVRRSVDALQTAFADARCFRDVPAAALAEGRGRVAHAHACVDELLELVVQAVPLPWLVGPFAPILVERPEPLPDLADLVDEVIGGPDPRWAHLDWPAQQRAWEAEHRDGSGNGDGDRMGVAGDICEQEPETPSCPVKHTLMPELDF
Target sequence (Q8WTS1 whole entry, looked up): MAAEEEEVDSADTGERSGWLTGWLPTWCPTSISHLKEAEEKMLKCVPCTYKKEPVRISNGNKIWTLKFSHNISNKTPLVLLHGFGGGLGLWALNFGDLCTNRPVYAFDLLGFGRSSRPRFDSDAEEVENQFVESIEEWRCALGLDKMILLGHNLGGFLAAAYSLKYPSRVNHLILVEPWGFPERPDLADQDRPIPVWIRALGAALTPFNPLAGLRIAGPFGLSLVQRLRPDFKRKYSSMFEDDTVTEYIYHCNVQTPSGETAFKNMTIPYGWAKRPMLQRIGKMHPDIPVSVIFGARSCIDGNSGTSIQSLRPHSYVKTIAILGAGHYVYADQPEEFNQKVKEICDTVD
Shn3 3UTR inh: inhibitors of Schnurri-3 3'UTR reporter in osteoblasts; inhibition, % at 12.5 µM; AID 588674; 360,000 tested, 0.52% active; Clone20 osteoblast Shn3 3'UTR firefly luciferase, 24 h;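 active means mean inhibition of at least 75% with every replicate also reaching 75%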;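 further: 0% = median of neutral control wells and 100% = pilot-screen positive control compound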
Peg3 prom inh-1: Peg3 promoter activity inhibition. 360,000 tested, 1.7% active. HeLa PEG-Prom luciferase reporter, luminescence, overnight. inhibition, % at 20 µM;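 active means inhibition of at least 50% at 20 µM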
PAX8 inh HTS: lowers PAX8-driven luciferase in RMG-I cells; inhibition, % at 12.6 µM; AID 652154; 360,000 tested, 1.2% active; RMG-I TPO-luciferase reporter, SteadyGlo, 24 h;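 active means mean replicate inhibition at least 60% with every replicate also reaching 60%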;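 further: luciferase light reporting Pax8 driven TPO promoter activity; plate controls were median of neutral control wells for no effect and mitoxantrone controls for full effect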
EWS-Fli inh: inhibitors of EWS/Fli oncoprotein transcriptional activity | A673 NR0B1-luciferase reporter, viability-normalised | 350,000 tested, 0.67% active | AID 651661 | inhibition, % at 12.6 µM;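 active means mean inhibition of at least 50% after viability correction, with every replicate also passing that limit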;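 further: firefly luciferase signal divided by Alamar Blue viability fluorescence both relative to DMSO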
TRPM1 prom inh: MITF TRPM1 promoter inhibition in SK-MEL-5 cells. SK-MEL-5 TRPM1 promoter luciferase, 24 h. inhibition, % at 12.5 µM. 330,000 tested, 0.83% active;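 active means mean inhibition across replicates of 60% or more, whatever share of single replicates reaches that level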
Peg3 prom inh-2: confirmation of Peg3 promoter inhibitors. shares compounds with Peg3 prom inh-1. HeLa PEG-Prom luciferase reporter, luminescence, overnight. inhibition, % at 20 µM. 1,300 tested, 84% active. AID 602417;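 active means at 20 µM dose, 40% or more inhibition averaged across four replicates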
ABHD5-PLIN5 conf: confirmation of human ABHD5-PLIN5 interaction inhibitors. shares compounds with ABHD5-PLIN5 inh. biochemical ABHD5-PLIN5 interaction, luminescence. inhibition, % at 4 µM. 2,200 tested, 67% active. AID 651612; in the data active means inhibition above about 23%;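 further: 0% = DMSO vehicle wells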
HNF4 counter: active in HNF4 split-luciferase counter-screen for ABHD5-PLIN5 inhibitors. shares compounds with ABHD5-PLIN5 inh. AID 651674. 2,200 tested, 77% active. inhibition, % at 4 µM. HNF4 dimerization, luminescence, biochemical;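 active means mean inhibition across replicate wells exceeding the computed hit threshold, cut at about 13% in these data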;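 further: light from luciferase halves that rejoin when HNF4 fusion proteins dimerize; 0% = DMSO only wells and the 100% control is not given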
DNA binding: DNA binding small molecules; shares compounds with EWS-Fli inh; salmon sperm DNA acridine orange fluorescence polarization; AC35, µM (top dose mostly 68 µM), for the others: at the top dose activity change, negative = DNA binding; 640 tested, 2% active;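 active means fitted curve reaches a 35% signal fall AC35 below twice the sample's top valid tested dose, actives reach about 48 µM in these data; inactive means the rest, including activity in the rising direction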;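 further: lower polarization ratio signals compound binding to DNA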
Numbers without * were called inactive; x = no result shown.

SMILES | ABHD5-PLIN5 inh | Shn3 3UTR inh | Peg3 prom inh-1 | PAX8 inh HTS | EWS-Fli inh | TRPM1 prom inh | ABHD5-PLIN5 conf | HNF4 counter | others
O=C(Cc1cccnc1)N1CCCCN2[C@H](CO)[C@H](c3ccc(/C=C/c4ccccc4)cc3)[C@H]2C1 | x | x | x | 11 | 6 | x | x | x
O=C1NC(=O)N(Cc2ccco2)C(=O)/C1=C/C=C/c1ccco1 | 46* | 34 | 63* | 14 | 61* | 95* | 98* | 80* | Peg3 prom inh-2=73*;DNA binding=-1%
CCOC(=O)Cn1cc(C=C2C(=O)N(C)C(=O)N(C)C2=O)c2ccccc21 | 29* | -17 | 10 | 5 | 7 | 1 | 8 | 11
C/C(=C\c1ccc(N(C)C)cc1)[N+](=O)[O-] | 65* | 29 | 101* | x | 52* | 80* | 99* | 98*
COc1ccc(OC)c(N2C(=O)CC(=O)NC2=O)c1 | 30* | -5 | 1 | -22 | x | 7 | 5 | 21*
O=C1NC(=O)N(Cc2ccccc2)C(=O)/C1=C\C=C\c1ccco1 | 28* | -9 | 89* | 13 | 65* | 96* | 97* | 64* | Peg3 prom inh-2=63*;DNA binding=9%
O=C(Cc1ccccc1)N1C[C@@H]2[C@H](c3ccccc31)[C@@H](CO)N2Cc1ccccc1 | x | x | x | 13 | 4 | x | x | x
CCOC(=O)[C@]12Cc3ccc(C)cc3[C@H]1N(C1CCCCC1)C(=O)c1ccccc12 | 40* | x | x | 82* | 59* | x | 30* | 21* | DNA binding=15%
CC(=O)OC1CC(OC2C(O)CC(OC3C(O)CC(OC4CCC5(C)C(CCC6C5CC(O)C5(C)C(C7=CC(=O)OC7)CCC65O)C4)OC3C)OC2C)OC(C)C1OC1OC(CO)C(O)C(O)C1O (stereo not given) | -4 | -16 | 95* | 111* | 65* | 70* | x | x | DNA binding=-10%
COc1ccc(Cc2nccc3cc(OC)c(OC)cc23)cc1OC | 2 | 83 | 11 | 20 | -4 | 28 | x | x
C[C@H](CO)N1C[C@H](C)[C@H](CN(C)C(=O)Oc2ccccc2)OCc2ccccc2-c2c(n(C)c3ccccc23)C1=O | x | x | x | 1 | 2 | x | x | x
N#Cc1ccc(-c2ccc([C@@H]3[C@H](CO)N4CCCCN(C(=O)Cc5ccccc5)C[C@@H]34)cc2)cc1 | x | x | x | -2 | 10 | x | x | x
O=C1NC(=O)C(=Cc2ccc(-c3ccc(S(=O)(=O)N4CCOCC4)cc3)o2)C(=O)N1 | 33* | -130 | -15 | -28 | -5 | 5 | 91* | 93*
O=C1NC(=O)C(=Cc2ccc(Sc3ccccc3)o2)C(=O)N1 | 23* | 45 | 20 | -54 | 3 | -3 | 96* | 103*
CN(C)CC#Cc1ccc([C@@H]2[C@H]3CN(C(=O)Cc4ccccn4)CCCCN3[C@H]2CO)cc1 | x | x | x | 8 | 0 | x | x | x
O=C(Cc1ccncc1)N1CCCCN2[C@H](CO)[C@H](c3ccc(C#Cc4ccccc4F)cc3)[C@H]2C1 | x | x | x | -7 | 1 | x | x | x
O=C(O)[C@@H]1[C@@H](CO)[C@@H]2Cn3c(cccc3=O)[C@H]1N2C(=O)c1ccccc1 | x | x | x | x | -3 | x | x | x
COc1cc(/C=C/[N+](=O)[O-])ccc1OC(=O)c1cccnc1 | 27* | -8 | 88* | 15 | 56* | 32 | 83* | 101*
CNC(=O)Oc1cccc(-c2cn3cc(Cl)ccc3n2)c1 | 0 | 13 | -17 | 14 | x | 21 | x | x
COc1cc(/C=C2\C(=O)NC(=O)N(c3ccccc3)C2=O)cc(OC)c1O | 34* | 13 | 3 | x | x | -6 | 17 | 22*
COc1cccc(-c2ccc([C@H]3[C@@H](CO)N4CCCCN(C(=O)Cc5ccncc5)C[C@H]34)cc2)c1 | x | x | x | 1 | x | x | x | x

Screening data (PubChem BioAssay)
